Consider 27 compounds from the supplement of paper PMC7366291.

Conditions in all cases: 25 µM; exposure: 24-48 hpf
For experiment [1], the system named is Danio rerio Tg(wt1b:EGFP) embryo, pronephros. The experiment is described as follows: glomerular separation, fold change vs DMSO control; higher = glomeruli further apart (abnormal). The method, boiled down: (§1)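 Each feature value is a fold change relative to the mean of same-day DMSO-treated embryos. Embryos of the Tg(wt1b:EGFP) zebrafish line, dechorionated, received 25 μM compound in 0.5% DMSO from 24 to 48 hpf at 28.5°C, in HEPES-buffered E3 with 0.003% PTU. Distances and angles were computed by a Fiji macro from 16 manually set reference points on maximum projections of dorsal pronephros images, and values beyond 2 SD of the feature mean were removed.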

For experiment [2] the test system is unchanged. The experiment is described as follows: glomerular width (mean of left and right), fold change vs DMSO control; higher = wider glomerulus. The method, boiled down:
as §1

For experiment [3] the test system is unchanged. The experiment is described as follows: fraction of imaged embryos annotated as normal kidney; higher = less nephrotoxic; extreme values may be limits of the assay. The method, boiled down: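 The read-out is the proportion of embryos in each treatment manually annotated as normal-kidney. Exposure ran from 24 to 48 hpf at 28.5°C in 12-well plates, using dechorionated Tg(wt1b:EGFP) zebrafish embryos in 5 mM HEPES-buffered E3 with 0.003% PTU, 0.5% DMSO and 25 μM compound. For imaging, larvae were anaesthetised with tricaine, positioned dorsally in agarose-filled 96-well plates and captured by widefield fluorescence (470 nm, 10 z-slices), with scoring done on maximum projections.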

The test system is the same in experiment [4]. Nature of the experiment: pronephric angle neck segment to proximal convoluted tubule (mean of left and right), fold change vs DMSO control; higher = larger pronephric angle. The essentials: as §1

Structures can show the parent of a compound that is named as a salt. ± gives the standard deviation or the standard deviation of the averaged measurements.

On to `CCCCNc1cc(C(=O)O)cc(S(N)(=O)=O)c1Oc1ccccc1` [Bumetanide], for which the glomerular separation in experiment [1] was found to be 1.41 ± 0.43. In experiment [2], this compound displayed a glomerular width of 1.08 ± 0.023. Moreover, in experiment [3], the “fraction of imaged embryos annotated as normal kidney” value (“fraction of imaged embryos annotated” below) was 0.75. The “pronephric angle neck segment” value in experiment [4] was 1 ± 0.022.
For `COc1cccc2c1C(=O)c1c(O)c3c(c(O)c1C2=O)C[C@@](O)(C(=O)CO)C[C@@H]3O[C@H]1C[C@H](N)[C@@H](O)[C@H](C)O1` [Epirubicin hydrochloride] the same measures were 1.93 ± 0.41, 1.07 ± 0.031, 0.75 and 0.963 ± 0.053.
For `CC(C)(Oc1ccc(Cl)cc1)C(=O)O` [Clofibric acid] the same measures were 1.17 ± 0.56, 0.927 ± 0.036, 0.667 and 1.001 ± 0.0094.
For `O=C1CCc2cc(OCCCCc3nnnn3C3CCCCC3)ccc2N1` [Cilostazol] the same measures were 1.05 ± 0.38, 1 ± 0.023, 0.75 and 0.994 ± 0.05.
In experiment [1], `C[C@@H]1C[C@H]2[C@@H]3CCC4=CC(=O)C=C[C@]4(C)[C@@]3(Cl)[C@@H](O)C[C@]2(C)[C@@]1(OC(=O)c1ccco1)C(=O)CCl` [Mometasone furoate] returned a glomerular separation of 0.99 ± 0.37. Further, in experiment [2], the glomerular width is 1.26 ± 0.082. Further, in experiment [3], the “fraction of imaged embryos annotated” value was found to be 0.455. The “pronephric angle neck segment” value in experiment [4] is 0.993 ± 0.085.
For `CCCC(C(=O)OCCN(CC)CC)(c1ccccc1)c1ccccc1` [Proadifen hydrochloride], in that order: 0.771 ± 0.16, 1.09 ± 0.071, 0.889 and 1.03 ± 0.037.
In turn, `CCCC1C(=O)N2C(N(C)C)=Nc3ccc(C)cc3N2C1=O` (stereo not drawn) [Azapropazone] displayed a glomerular separation in experiment [1] of 1.16 ± 0.34. In experiment [2], this compound yielded a glomerular width of 0.984 ± 0.022. In addition, in experiment [3], the “fraction of imaged embryos annotated” value turned out to be 0.917. Besides, in experiment [4], the “pronephric angle neck segment” value stood at 1.018 ± 0.0029.
For `NC1CCN(c2nc3c(cc2F)c(=O)c(C(=O)O)cn3-c2ccc(F)cc2F)C1` (stereo not drawn) [Tosufloxacin hydrochloride] the same measures were 0.995 ± 0.36, 1.07 ± 0.074, 0.833 and 1.038 ± 0.0028.
Take `O=C1c2cccc(O)c2C(=O)c2c(O)cccc21` [1,8-Dihydroxyanthraquinone]: the glomerular separation in experiment [1] stood at 1.16 ± 0.45. Besides, the glomerular width in experiment [2] amounted to 1 ± 0.04. Besides, in experiment [3], the “fraction of imaged embryos annotated” value was determined as 0.917. In experiment [4], the “pronephric angle neck segment” value was 1.03 ± 0.036.
For `CN[C@H](CC(C)C)C(=O)N[C@H]1C(=O)N[C@@H](CC(N)=O)C(=O)N[C@H]2C(=O)N[C@H]3C(=O)N[C@H](C(=O)N[C@H](C(=O)O)c4cc(O)cc(O)c4-c4cc3ccc4O)[C@H](O)c3ccc(c(Cl)c3)Oc3cc2cc(c3O[C@@H]2O[C@H](CO)[C@@H](O)[C@H](O)[C@H]2O[C@H]2C[C@](C)(N)[C@H](O)[C@H](C)O2)Oc2ccc(cc2Cl)[C@H]1O` [Vancomycin hydrochloride], in that order: 0.943 ± 0.23, 0.978 ± 0.033, 0.909 and 1.06 ± 0.077.
With `Cn1c(=O)c2c(ncn2CC(O)CO)n(C)c1=O` (stereo not drawn) [Diprophylline], the glomerular separation in experiment [1] came out at 0.977 ± 0.2. In experiment [2], this compound returned a glomerular width of 0.966 ± 0.01. Besides, the “fraction of imaged embryos annotated” value in experiment [3] came to 0.667. Moreover, the “pronephric angle neck segment” value in experiment [4] is 1.05 ± 0.051.
The compound `CN1CCCC(n2nc(Cc3ccc(Cl)cc3)c3ccccc3c2=O)CC1` (stereo not drawn) [Azelastine hydrochloride] registered a glomerular separation in experiment [1] of 0.737 ± 0.21. Further, the glomerular width in experiment [2] turned out to be 0.885 ± 0.04. Also, the “fraction of imaged embryos annotated” value in experiment [3] came out at 1. The “pronephric angle neck segment” value in experiment [4] came to 1.11 ± 0.024.
For `C[C@]12CC[C@H]3C(=CCc4cc(O)ccc43)[C@@H]1CCC2=O` [Equilin] the same measures were 1.59 ± 0.67, 0.988 ± 0.038, 0.25 and 1.17 ± 0.015.
For `O=C(O)COC(=O)Cc1ccccc1Nc1c(Cl)cccc1Cl` [Aceclofenac], in that order: 3.56 ± 1.8, 1 ± 0.16, 0.25 and 1.24 ± 0.15.
For `Cc1cc(-n2c(=O)[nH]c(=O)n(C)c2=O)ccc1Oc1ccc(SC(F)(F)F)cc1` [Toltrazuril] the same measures were 1.34 ± 0.62, 0.8688 ± 0.0053, 0.5 and 1.09 ± 0.045.
On to `Cc1cc(/C=C/c2ccc3cc(N(C)C)ccc3[n+]2C)c(C)n1-c1ccccc1` [Pyrvinium pamoate], for which, in experiment [1], the glomerular separation was 1.12 ± 0.41. Moreover, the glomerular width in experiment [2] turned out to be 0.975 ± 0.021. Besides, the “fraction of imaged embryos annotated” value in experiment [3] worked out at 0.833. In experiment [4], the “pronephric angle neck segment” value worked out at 1.02 ± 0.034.
For `Cc1cnc(C(=O)O)c[n+]1[O-]` [Acipimox], in that order: 1.01 ± 0.23, 1.015 ± 0.0095, 1 and 0.94922 ± 0.00089.
For `O=C(O)c1ccccc1OP(=O)(O)O` [Fosfosal], in that order: 0.789 ± 0.23, 1.07 ± 0.022, 0.833 and 0.9628 ± 0.0065.
For `CN(C)CCCOc1nn(Cc2ccccc2)c2ccccc12` [Benzydamine hydrochloride], in that order: 1.24 ± 0.21, 1.03 ± 0.035, 1 and 0.9939 ± 0.0028.
In experiment [1], `CCOC(=O)c1ccc(N)cc1` [Benzocaine] displayed a glomerular separation of 1.45 ± 0.34. The same compound returned a glomerular width in experiment [2] of 0.901 ± 0.021. Besides, the “fraction of imaged embryos annotated” value in experiment [3] was 0.833. For the same compound, the “pronephric angle neck segment” value in experiment [4] came out at 1.02 ± 0.016.
For `Clc1ccc(CO/N=C(\Cn2ccnc2)c2ccc(Cl)cc2Cl)c(Cl)c1` [Oxiconazole Nitrate] the same measures were 3.51 ± 1.1, 0.623 ± 0.014, 0 and 1.26 ± 0.03.
For `CCc1cc(C(N)=S)ccn1` [Ethionamide], in that order: 0.955 ± 0.39, 0.97628 ± 0.00041, 0.75 and 0.96 ± 0.039.
For `CC(=O)[C@H]1CC[C@H]2[C@@H]3C[C@H](C)C4=CC(=O)CC[C@]4(C)[C@H]3[C@@H](O)C[C@]12C` [Medrysone] the same measures were 1.02 ± 0.44, 1.17 ± 0.072, 0.417 and 0.957 ± 0.019.
In the case of `CN(C)CCN1C(=O)c2ccccc2N(C)c2ccccc21` [Dibenzepine hydrochloride], in experiment [1], the glomerular separation worked out at 1.21 ± 0.68. For the same compound, in experiment [2], the glomerular width is 1.08 ± 0.047. Moreover, in experiment [3], the “fraction of imaged embryos annotated” value is 0.75. In addition, the “pronephric angle neck segment” value in experiment [4] is 0.967 ± 0.086.
For `Oc1c(I)cc(Cl)c2cccnc12` [Clioquinol] the same measures were 4.35 ± 1.5, 0.626 ± 0.024, 0 and 1.59 ± 0.077.
For `COc1ccc(CN(CCN(C)C)c2ccccn2)cc1` [Pyrilamine maleate], in that order: 1.29 ± 0.44, 1.03 ± 0.018, 0.667 and 1.03 ± 0.033.
In turn, `CN1CCCN=C1/C=C/c1cccc(O)c1` [Oxantel pamoate] showed a glomerular separation in experiment [1] of 0.88 ± 0.16. Besides, the glomerular width in experiment [2] was 1.012 ± 0.0033. Further, the “fraction of imaged embryos annotated” value in experiment [3] stood at 0.917. Besides, the “pronephric angle neck segment” value in experiment [4] came out at 1.03 ± 0.034.
